# Screening results as filed in PubChem.
# TTR transcr act – increases transthyretin transcription; SH-SY5Y TTR promoter Gaussia luciferase, luminescence; 100% = recombinant luciferase protein wells; activation, % at 16.7 µM; actives 1.3% (n = 92,000);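 active means activation above the mean of all tested compounds plus 3 SD, cut at about 9.5% in these data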;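 further: cells exposed to compounds for one day before reading; 0% = median of all test compound wells on the plate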
# TTR inh HuH7 – decreases TTR transcription in HuH7 cells in activator counter-screen | shares compounds with TTR transcr act | AID 1117279 | HuH7 TTR promoter-Gaussia luciferase reporter, luminescence | inhibition, % at 16.7 µM | actives 4% (n = 1,100);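 active means average inhibition above the solvent-only control wells' mean plus 3 SD, cut at about 15% in these data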;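 further: 0% = cells with DMSO only and 100% = cells with inhibitor control FD; inhibitors lower well luminescence so higher value means more inhibition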
# TTR act confirm – human TTR transcription activation, confirmation. shares compounds with TTR transcr act. SHSY5Y TTR promoter Gaussia luciferase, luminescence; 100% = purified Lucia enzyme wells, no cells. activation, % at 16.7 µM. 1,100 tested, under 10 active. AID 1117280;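 active means mean activation above a set limit taken from the earlier primary screen, cut at about 11% in these data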;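 further: 0% = DMSO-treated cells and 100% = recombinant Lucia luciferase without cells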
# Active calls of the source: *. This excerpt belongs to a sample that is enriched for hits.
SMILES,TTR transcr act,others
NC(=O)C1C2C=CC(C2)C1c1ccccc1 (centres undefined),1,
COC(=O)CSc1nc2ccccc2n1CC(=O)N(C(C)C)C(C)C,13*,TTR inh HuH7=-5;TTR act confirm=-1
COCCNC(=O)CN(CC1CCCO1)C(=O)CCC(=O)Nc1ccccn1 (centres undefined),16*,TTR inh HuH7=-4;TTR act confirm=0
Cc1cccc(NC(=O)Nc2nc3ncccn3c2-c2ccc(F)cc2)c1,1,
CCN(CC)C(=O)CSc1ncnc2sc(-c3ccccc3)cc12,-4,
Cc1ccc(/C=N/n2c(-c3ccncc3)n[nH]c2=S)cc1,1,
CN(C)C(=S)NC(=O)C12CC3CC(C)(CC(C)(C3)C1)C2,-2,
COCCN(CC(=O)NCC1CCCO1)C(=O)CCC(=O)Nc1cc(C)ccn1 (centres undefined),0,
O=C(c1ccccc1)c1ccc(OCCn2cnc3ccccc3c2=O)cc1,0,
Cc1cccc(NC(=O)C2CCN(S(=O)(=O)c3ccc4c(c3)C(C)(C)C(=O)N4C)CC2)c1C,4,
CC(C)OP(=O)(O)C(C)NC(=O)OCc1ccccc1 (centres undefined),-2,
O=C(Nc1ccc(F)cc1)c1ccccc1,-1,
Cc1cc(C)c2c(N)c(C(=O)Nc3ncc(C)s3)sc2n1,3,
COC(=O)[C@]12C[C@H](CC(=O)N3CCCC3)C(=O)N(Cc3cccc4ccccc34)C1=C[C@H](COCc1ccccc1)O[C@@H]2C,-2,
Cc1ccc(CNC(=O)CSc2ncc(C(=O)Nc3ccccc3)c(=O)n2C)cc1,-2,
Cn1cccc1/C=N/n1c(-c2ccc(Cl)cc2)n[nH]c1=S,-5,
N/C(=N\O)c1cccc(CS(=O)(=O)c2ccccn2)c1,10.0*,TTR inh HuH7=-11;TTR act confirm=0
CCOCCCNS(=O)(=O)c1ccc(OC)c(Cl)c1Cl,12*,TTR inh HuH7=-21;TTR act confirm=-1
Nc1ncnc2c1ncn2[C@H]1C[C@H](O)[C@@H](CO)O1,9,
Cc1ccc(-c2n[nH]c(=S)n2/N=C/c2cccs2)cc1,14*,TTR inh HuH7=-16;TTR act confirm=0
COC(=O)c1sccc1NC(=O)Nc1cccc(OC)c1,10.0*,TTR inh HuH7=-7;TTR act confirm=0
CCCc1cc(=O)[nH]c(Nc2ccc(O)cc2)n1,19*,TTR inh HuH7=0;TTR act confirm=1
O=C(NCCc1c[nH]c2ccccc12)OCc1cn(-c2cccc(Cl)c2)nn1,0,
CC(=O)c1sc2nc(C)cc(C)c2c1N,23*,TTR inh HuH7=-3;TTR act confirm=-1
COCCNC(=O)C(c1ccc(F)cc1)N(CC1CCCO1)C(=O)CCC(=O)Nc1ccccn1 (centres undefined),0,
SMILES,TTR transcr act,others
CC(C)(C)S(=O)(=O)N1C[C@@H]2CC(=O)C=C2[C@H]1CCO,1,
COC(=O)[C@H]1C[C@]2(C(/C=C(\C)CCC=C(C)C)S(=O)(=O)c3ccccc3)c3ccccc3N[C@H]2N1 (some centres undefined),0,
Cn1c2ccc(F)cc2c2ncn(Cc3ccccn3)c(=O)c21,15*,TTR inh HuH7=-14;TTR act confirm=-1
O=C(Cn1cnc2ccccc2c1=O)c1c[nH]c2ccccc12,-1,
CCCOc1ccc(N2C(=O)CC(NCC(=O)OCC)C2=O)cc1 (centres undefined),10.0*,TTR inh HuH7=-13;TTR act confirm=0
C[C@H]1C2CC(OC(=O)NCc3ccccc3)C(C2)[C@H]2CCCCN21 (some centres undefined),1,
Cc1cccc(C(=O)NNC(=O)c2ccccc2C)c1,-2,
O=C(NNC(=O)c1cccc(Br)c1)C(=O)N1CCCCC1,9.9*,TTR inh HuH7=-13;TTR act confirm=0
CCOC(=O)Cc1csc(NC(=O)CSc2nnc(-c3ccc(NS(=O)(=O)CC)cc3)o2)n1,-3,
O=Cc1nc(Nc2cc(F)cc(F)c2)nc(NC2CCCC2)n1,-1,
COc1ccc(S(=O)(=O)NCc2cccnc2)c(Cl)c1Cl,3,
COCc1cc(C)nc2sc(C(=O)Nc3ccccc3C)c(N)c12,2,
O=C(NCC(c1ccco1)N1CCCC1)c1ccc(-n2cccn2)cc1 (centres undefined),-1,
COc1ccc(-c2cc3ccccc3oc2=O)cc1NC(=O)c1cccnc1,-2,
COC(=O)C[C@H]1CC[C@H]2[C@H](COc3ccc(NS(=O)(=O)c4cccc(OC)c4)cc3C(=O)N2C)O1,0,
Cc1nnc(SCc2nc3ccccc3[nH]2)s1,5,
CC(C)(c1ccccc1)c1ccc(OCCn2cnc3ccccc3c2=O)cc1,0,
CCOc1ccccc1NC(=O)C1CCCN1S(=O)(=O)c1ccc2c(c1)C(C)(C)C(=O)N2C (centres undefined),12*,TTR inh HuH7=-15;TTR act confirm=0
CCOC(=O)[C@@H](NC(=O)[C@@H]1CC=C[C@@H]2CCN(Cc3ccc(Cl)cc3)C(=O)[C@@H]21)C(C)C,1,
CSc1nnnn1-c1ccc(C(=O)O)cc1,19*,TTR inh HuH7=-7;TTR act confirm=0
Cc1ccc(OCC(O)CN2CCN(c3ccccn3)CC2)c(C)c1 (centres undefined),-4,
CC1(C(=O)Nc2ccc3c(c2)OCCO3)CCC(=O)N1CC(F)(F)F (centres undefined),-2,
C=CCN1C(=O)[C@H](CC(=O)N2CCCC2)[C@@]2(C(=O)OCC)CCCC=C12,2,
Cc1ccccc1CN1CCCCC(NC(=O)c2ccc(COc3ccccc3)cc2)C1=O (centres undefined),-4,
C(=C\c1ccccc1)/CN1CCN(C(c2nnnn2-c2ccc3c(c2)OCCO3)C2CC2)CC1 (centres undefined),0,
SMILES,TTR transcr act,others
Cn1c(=O)cc(SCC(=O)NCC2CCCO2)c2ccccc21 (centres undefined),3,
C[C@H]1CCCN1c1cccc2c1S(=O)(=O)N(C1CC1)CCCO2,-1,
CC(=O)c1ccc(OCC(=O)OCC(=O)Nc2sccc2C(N)=O)cc1,-1,
O=C(Nc1c(-c2ccc(C(F)(F)F)cc2)nc2ncccn12)c1ccccc1,0,
CN(/N=C/c1ccc([N+](=O)[O-])o1)c1ccccc1,-2,
CCc1c(C(=O)C(C)O)c2n3c1CCC[C@@H]3CC2 (some centres undefined),1,
COc1ccc(C(c2ccc(OC)cc2)N2CCN(C(=O)c3noc(C)c3[N+](=O)[O-])CC2)cc1,0,
Cc1ccc(NC(=O)OC2CC3CC2[C@H]2CCCCN2C3)cc1C (some centres undefined),0,
Cc1ccc(NCCC(=O)c2cccc([N+](=O)[O-])c2)c(C)c1,16*,TTR inh HuH7=-2;TTR act confirm=0
Cc1cccc(Cl)c1-n1nnnc1C1(C)CSCC(=O)N1Cc1ccc(F)cc1 (centres undefined),2,
Cc1ccc(NC(=O)OC2CC3CC2[C@H]2CCCCN2[C@H]3C)cc1 (some centres undefined),0,
CN(C)C=Nc1nonc1-c1ncn[nH]1,0,
Cc1ccc(-n2c(=O)c3c4c(sc3n3c(=S)[nH]nc23)CCC4)cc1,15*,TTR inh HuH7=-8;TTR act confirm=2
CN1C(=O)C(=O)N2C(=C[C@]3(c4c[nH]c5ccccc45)c4ccccc4N[C@H]23)C1=O,1,
COc1cc(CC(=O)OCC(=O)c2ccc[nH]2)cc(OC)c1OC,2,
Cc1cccc2cc(C(c3nnnn3C(C)(C)C)N(Cc3ccco3)CC3CCCO3)c(=O)[nH]c12 (centres undefined),-2,
